Only some compounds are listed: those with a hit (about 3.5% of all), similar ones and a draw of the others.
Bead autofluor: counter-screen for toxin protease inhibitors: compound fluorescence; compound autofluorescence counterscreen, microsphere flow cytometry; hits give high values; fluorescence intensity (test concentration not listed); actives 3.1% (n = 360,000); AID 624483; in the data active = fluorescence intensity above about 16000; inconclusive = no clear call, values can overlap the other calls
BoNT-F LC inh: BoNT F light chain protease inhibition; AID 588497; inhibition, % at 10 µM; actives 0.22% (n = 360,000); Multiplex microsphere protease cleavage assay, flow cytometry; in the data active = inhibition above about 35%, passing the limit was not always enough; inconclusive = no clear call, values can overlap the other calls
Anthrax LF prot: anthrax lethal factor protease inhibition. P15917. multiplex microsphere protease cleavage assay, LF. inhibition, % at 10 µM. actives 0.12% (n = 360,000). AID 588501
BoNT A protease: blocks Botulinum neurotoxin A light chain protease | multiplex microsphere protease substrate cleavage, flow cytometry | inhibition, % at 10 µM | actives 0.17% (n = 360,000)
Of the large screens only hits and unclear results are named; the others gave an inactive call. Cut-off read from the data, not from the text of the source, unless noted: active = inhibition above about 30%; inconclusive = no clear call, values can overlap the other calls; inactive = below that.

Cc1ccc(C(C(=O)NC2CCCCC2)N2CCCC2)cc1 (centres undefined)	BoNT-F LC inh 36
Clc1ccccc1Cn1nnc2c(NCCN3CCOCC3)ncnc21	none
C=CCN1C(=O)/C(=C/c2ccc(-c3ccc(F)cc3)o2)SC1=S	Anthrax LF prot 64, BoNT A protease 79
Cc1ccc(S(=O)(=O)N2CCCCC2C(=O)NCc2ccco2)cc1 (centres undefined)	none
Cc1cc(C)c(C#N)c(Nc2ccccc2)n1	Bead autofluor 21778
COC(=O)Cn1c(=NC(=O)c2cc(-c3cccs3)nc3ccccc23)sc2cc(S(N)(=O)=O)ccc21	BoNT A protease 38
Cn1nc(-c2ccc(C(=O)N3CCN(CCO)CC3)cc2)c2ccccc2c1=O	Bead autofluor 21691, BoNT A protease inconclusive
COC(=O)c1nn(-c2ccccc2)c(=O)cc1Oc1ccc(Cl)cc1	none
COc1ccc(/C=C/C(=O)c2ccncc2)c2ccccc12	BoNT A protease 44.9
CCCc1ccc(Oc2cc(N3CCOCC3)nc(-c3ccccc3)n2)cc1	Bead autofluor 23308
Cc1ccc2c(c1)CCCN2C(=O)c1ccco1	Bead autofluor 22783
O=C1c2cnc3nc(SCc4cccc(Cl)c4)nn3c2CC2c3ccccc3CCN12 (centres undefined)	Bead autofluor 21140
Cc1ccc(NC(=O)c2cc(S(=O)(=O)NCC3CCCO3)ccc2F)cc1 (centres undefined)	none
Cc1cccc(NS(=O)(=O)c2cc(OCC(N)=O)c(C)cc2Cl)c1	none
CC(=O)c1cccc(CN(C)CC2CCCN(CCc3ccccc3C)C2)c1 (centres undefined)	BoNT-F LC inh inconclusive, BoNT A protease inconclusive
COc1ccc(C(C(=O)NC2CCCC2)N(C(=O)c2snc(-c3ccc(F)cc3)c2N)c2ccc(F)cc2)cc1 (centres undefined)	Bead autofluor 24202
Cc1nn(-c2ccccc2)c(OC(=O)c2cccs2)c1S(=O)(=O)c1ccc([N+](=O)[O-])cc1	Bead autofluor 16331
Cc1cc2nc(-c3cccc(Cl)c3)c(Cc3ccccc3)n2c(C)c1Br	none
O=C(N/C(=C\c1ccccc1)C(=O)N1CCOCC1)c1cccc(Br)c1	none
CCc1ccc(CN(C)CC(=O)Nc2ccc(S(=O)(=O)N3CCOCC3)cc2)cc1	none
COc1ccc(C(C(=O)NC2CCCC2)N(C(=O)c2snc(-c3ccc(F)cc3)c2N)c2ccccc2)cc1 (centres undefined)	Bead autofluor 20660
CC(C)C(=O)Nc1nnn(C)n1	Bead autofluor 22504
CC(=O)N1CCc2[nH]c3ccc(C)cc3c2C1	BoNT-F LC inh inconclusive
CNCC1(c2ccccc2)CCCC1	none
CCOC(=O)C1CCCN(C(=O)N2CCOCC2)C1 (centres undefined)	Bead autofluor 19919, BoNT A protease inconclusive
Nc1nnc(SCC(=O)Nc2ccc3c(c2)OCCO3)s1	Bead autofluor 17217
O=C(Nc1cccn(Cc2c(Cl)cccc2Cl)c1=O)C1CC1	none
Cc1ccsc1/C=c1\sc2ncnn2c1=O	Bead autofluor 20527
N#CC1(NC(=O)CN2CCc3ccccc3C2)CCCC1	none
COc1ccc(N2C(=O)CC(n3cnc4ccccc43)C2=O)cc1 (centres undefined)	Bead autofluor 22109, BoNT A protease inconclusive
CCC(C)CNC(=O)c1[nH]c(C(F)(F)F)nc1-c1ccccc1 (centres undefined)	none
COc1ccc(CNC(=O)C2CCC(=O)N(C3CCCCCC3)C2)c(OC)c1 (centres undefined)	none
O=C(Nc1nccs1)C1CCCN1S(=O)(=O)c1ccc(Cl)cc1 (centres undefined)	none
CC(=NNC(=S)N1CCCCC1)c1cccc(C)n1	none
COC(=O)C1C(=O)C2=C(CC1C)NC(C)=C(C(=O)OC(C)C)C2c1ccc(C)o1 (centres undefined)	Bead autofluor 23601
CC1CCCN(C(=O)CCS(=O)(=O)Cc2ccccc2)C1 (centres undefined)	Bead autofluor 16402
CCOC(=O)c1cnc(SCC(=O)c2ccccc2)nc1N	Bead autofluor 24281
CC(C)CC(=O)Nc1nnn(C)n1	Bead autofluor 18519
Cc1nc2ncnn2c(N2CCC(C(=O)NC3CCCC3)CC2)c1Cc1ccccc1	none
O=C(C1CC(c2ccccc2O)=NO1)N1CCC2(CC1)OCCO2 (centres undefined)	Bead autofluor 20077
COc1ccc(NC(=O)c2cncc(Br)c2)c(S(=O)(=O)N2CCOCC2)c1	none
O=C(NC(Cc1ccccc1)C(=O)O)c1ccc(S(=O)(=O)N2CCCCC2)cc1 (centres undefined)	Bead autofluor 22876
O=c1cc(-c2ccccc2)nc2c(Cl)cc(Cl)cn12	none
COc1ccccc1C(CNc1nc(C(F)(F)F)nc2ccccc12)N(C)C (centres undefined)	none
FC(F)(F)c1ccccc1Cc1c(-c2ccc(Cl)cc2)nc2ccc(Br)cn12	none
Cc1cccc(NC(=O)CNC(=O)COc2cccnc2[N+](=O)[O-])c1C	none
O=C(NCc1ccco1)c1noc2c1CCCC2	none
CCc1cc(N2CCOCC2)cc2c1[nH]c1ccccc12	Bead autofluor 17063
CCn1c(O)c(/C=N/N=C2CCCC2)c2ccc(C3=NNC(=O)CC3)cc21	Bead autofluor 23877
O=C(O)CN1C(=O)/C(=C/c2ccccc2Br)Oc2ccccc21	none
Cc1cccc(NC(=O)c2cc(S(=O)(=O)NCc3ccco3)ccc2F)c1C	Bead autofluor 23011
CCOC(=O)CC1=C(C(=O)OCC)C2(C(=O)N1CC(=O)OC)C(C#N)=C(N)Oc1ccccc12 (centres undefined)	none
COCCCNC(=O)c1ccc(S(=O)(=O)c2ccc(C)cc2)c(NC(C)=O)c1	none
O=C(COC(=O)CNC(=O)C1CCCCC1)Nc1ccc(Cl)cn1	Bead autofluor 21353
CC1CN(C2CCCCC2)C(=S)N(c2ccccc2)C1=O (centres undefined)	none
Cn1nnc(NC(=O)CSc2ccc(Cl)cc2)n1	none
Cc1sc2nc(SCC(=O)C(C)(C)C)n(Cc3ccco3)c(=O)c2c1C	Bead autofluor 22551
CCN(CC)CCCN(Cc1cc2cc(OC)c(OC)cc2[nH]c1=O)C(=O)Nc1ccccc1	Bead autofluor 22160
CC(=NNC(=S)Nc1ccccc1)c1ccccn1	none
Nc1c(N2CCOCC2)cc(Cl)c2nonc12	Bead autofluor 23187, BoNT A protease inconclusive
CC(NC(=O)c1ccco1)C(=O)N1CCCCC1 (centres undefined)	none
O=C(CCc1ccccc1)Nc1cc(S(=O)(=O)N2CCOCC2)ccc1N1CCCC1	none
CC[N+](CC)=N/N=C1\C=CC[N+]([O-])=C1	none
Cc1ncoc1C(=O)Nc1cccc(Cl)c1C	Bead autofluor 23395

Bioassay records deposited in PubChem BioAssay by NMMLSC.
